This is part of a sample that, as a whole, favours compounds with a hit. Of some 83,000 tested, about 20% had one in any assay.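 Results are percent growth after 48 hours of single-concentration exposure. 100 means growth as in untreated cells, lower positive values show inhibition; negative values down to -100 show cell death.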 Values without a mark were called inactive. Active and inactive are the calls of the source.

Drawing on PubChem BioAssay (NCI), this text covers growth for 40 molecules.

The assay relates to MCF7 breast. Put plainly: NCI-60 one-dose screen, 48 h (100 = growth as untreated, 0 = no growth, -100 = all killed). Conditions: 10 µM unless noted. The method, then: Growth inhibition of the MCF7 human tumor cell line is measured as a screen for anti-cancer activity. Cells are grown in 96 well plates and exposed to the test compound for 48 hours. Compounds are tested at a single concentration, which is 10^-5 M for most compounds. The reported endpoint is percent growth (GI% or GIPRCNT), where numbers from 0 - 100% represent growth inhibition, and numbers from -100% - 0 represent cell death. For example, a value of 40 represents 60% growth inhibition. A value of 0 means no net growth occurred over the course of the experiment. A value of -40 indicates 40% of cells at the beginning of the experiment died by the end of the experiment. A value of -100 means all cells are dead at the end of the experiment.
NCI-60 Human Tumor Cell Lines Screen was performed using the standard one-dose NCI protocol, which is described in more detail at https://dtp.cancer.gov/discovery_development/nci-60/default.htm.
Compounds with GIPRCNT values below 10 were considered active. Activity score was based on GIPRCNT using the following formula: […]
Score is 0 for GIPRCNT values of 100 or above, 50 for GIPRCNT values of 0, and 100 for GIPRCNT values of -100.
Turning to `COc1ccc(C(=O)c2cc(OC)c(OC)c(OC)c2)cc1OC(C)=O`, the growth is 15.7%.
To `CC[C@H](C)[C@H](NC(=O)NC(C)(C)C)C(=O)N(C)[C@H](C[C@@H](OC(C)=O)c1nc(C(=O)N[C@@H](Cc2ccccc2)C[C@H](C)C(=O)OC)cs1)C(C)C` belongs 13.1%; to `O=C(CCCC1CCCCC1)OCC(Cl)(Cl)Cl`, 95.5%.
Regarding `CO[C@H]1CC[C@@]2(C)C(=CC[C@@H]3[C@@H]2CC[C@]2(C)C(=O)C(=O)C[C@@H]32)C1`, the growth is 102%.
To `O=C(Nc1ccc([N+](=O)[O-])cc1)C(Cl)(Cl)Cl` belongs 85.9%; to `CC12CC=CCC1CCC1C2CCC2(C)C(c3ccc(=O)oc3)CCC12O` (stereo not given), -21.6% (active).
Consider `COc1ccc2c(c1)c(C1(O)CC(CSC#N)OC1=O)cn2C(=O)c1ccc(Cl)cc1` (stereo not given), for which the growth was 91.6%.
To `N#Cc1c(Br)n(C2OC(CO)C(O)C2O)c2ncnc(N)c12` (stereo not given) belongs 3.47% (active); to `Cc1ccc(C(=O)NCCCOc2ccc(N)cc2Cl)cc1S(=O)(=O)F`, 103%; to `O=[N+]([O-])c1c(Br)sc(Br)c1[N+](=O)[O-]`, 23.3%.
The same measure for `CCOP(=O)(Cc1ccc(C#N)cc1)OCC`: 88.6%; for `CC(=O)O[C@H]1C(=O)[C@@]2(C)[C@H]([C@H](OC(=O)c3ccccc3)[C@]3(O)C[C@H](OC(=O)[C@H](OC(=O)OC[C@@H]4COC(C)(C)O4)[C@@H](NC(=O)c4ccccc4)c4ccccc4)C(C)=C1C3(C)C)[C@]1(OC(C)=O)CO[C@@H]1C[C@@H]2O`: 11%; for `CC[C@H](C)[C@H](NC(=O)C12C3C4C1C1C2C3C41NC)C(=O)N(C)[C@H](C[C@@H](OC(C)=O)c1nc(C(=O)N[C@@H](Cc2ccccc2)C[C@H](C)C(=O)OC)cs1)C(C)C` (stereo not given in full): 17.2%.
The same measure for `C=C(C)[C@@]12OC3(/C=C/C=C/CCCCC)O[C@@H]1[C@@H]1[C@@H]4O[C@]4(CO)[C@@H](O)[C@]4(O)C(=O)C(C)=C[C@H]4[C@@]1(O3)[C@H](C)[C@H]2OC(=O)c1ccccc1`: 38.7%.
As for `COc1cc(C=Nc2cc(Cl)cc(Cl)c2)ccc1N(CCCl)CCCl`, the growth is 84.2%.
As for `CCOC(=O)CCN(C)C1=Nc2ccc(Cl)cc2C(c2ccccc2)=[N+]([O-])C1`, the growth is 97.1%.
As for `CCOP1(=O)CC(C)=C(Cl)C(P(=O)(OCC)OCC)C1` (stereo not given), the growth was 99.7%.
The same measure for `COC(=O)[C@@H](C)C[C@H](Cc1ccccc1)NC(=O)c1nc([C@@H](C[C@H](C(C)C)N(C)C(=O)[C@@H](NC(=O)[C@H]2C[C@H](O)CCN2C)C(C)C)OC(C)=O)sc1C(C)C`: 18.7%; for `CCOC(=O)CCC(NC(=O)C(Cc1ccc(N(CCCl)CCCl)cc1)NC=O)C(=O)OCC` (stereo not given): 22.1%.
To `N#C[Se]Cc1cc(-c2ccccc2)n(-c2ccc(S(N)(=O)=O)cc2)n1` belongs -26.1% (active); to `CC(=O)O[C@H](C[C@H](C(C)C)N(C)C(=O)[C@@H](NC(=O)[C@H]1CCCCN1C)C(C)(C)C)c1nc(C(=O)N[C@@H](Cc2ccccc2)C[C@H](C)C(=O)O)cs1`, 16.4%; to `Cn1cc(-c2csc(-c3cn(CCN4CCOCC4)c4ccccc34)n2)c2cccnc21`, 30.7%.
The same measure for `C[C@]12CC[C@H]3[C@@H](C[C@@H]4SC(Nc5ccccc5)=N[C@@]45CC(O)CC[C@]35C)[C@@H]1CCC2O` (stereo not given in full): 29.2%; for `O=C1C(N2CC2)=C(N2CC2)C(=O)C(N2CC2)=C1N1CC1`: -46.1% (active); for `O=C1C2C(C(=O)[N]1[Hg][c]1cccs1)C1(Cl)C(Cl)=C(Cl)C2(Cl)C1(Cl)Cl` (stereo not given): -13.1% (active).
With `COC1CC2c3ccccc3C1C(C)=[N+]2C` (stereo not given), the growth was 97.3%.
For the molecule `C#Cc1ccc2c(c1)C(c1ccccc1)=NCC(=O)N2C`, the growth is 18.4%.
To `CCCCN(CCCC)P(=O)(Oc1ccccc1)Oc1ccccc1` belongs 48.4%.
The same measure for `CNC(=O)Oc1ccc(N(C)C)cc1C(C)C`: 91%.
To `Cn1cc(-c2csc(-c3cn(CCCCN4CCCCC4)c4ccc(F)cc34)n2)c2cccnc21` belongs -55.9% (active).
Take `CC12CCC=CC1CCC1C2CCC2(C)C(c3ccc(=O)oc3)CCC12O` (stereo not given): the growth was -30.6% (active).
To `C[C@]12CC[C@H]3[C@@H](CC4SC(N)=NC45C/C(=N/NC(N)=O)CC[C@]35C)[C@@H]1CCC2=O` (stereo not given in full) belongs -55.6% (active); to `CC(=O)O[C@H]1C(=O)[C@@]2(C)[C@H]([C@H](OC(=O)c3ccccc3)[C@]3(O)C[C@H](OC(=O)[C@H](OC(=O)OC[C@H]4COC(C)(C)O4)[C@@H](NC(=O)c4ccccc4)c4ccccc4)C(C)=C1C3(C)C)[C@]1(OC(C)=O)CO[C@@H]1C[C@@H]2O`, 9.62% (active); to `Clc1ccc(N2COOC3(OOC2)C2CC4CC(C2)CC3C4)cc1`, 71.7%.
The same measure for `Cn1cc(C=O)c2nccnc21`: 91.4%.
The same measure for `CC[C@H](C)[C@H](NC(=O)C12CC(NC(C)=O)(C1)C2)C(=O)N(C)[C@H](C[C@@H](OC(C)=O)c1nc(C(=O)N[C@@H](Cc2ccccc2)C[C@H](C)C(=O)OC)cs1)C(C)C`: 15.7%; for `COC(=O)[C@@H](C)C[C@H](Cc1ccccc1)NC(=O)c1csc([C@@H](C[C@H](C(C)C)N(C)C(=O)[C@@H](NC(=O)[C@H]2CCCCN2C)c2ccc(F)cc2)OC(C)=O)n1`: 22.3%.
On to `Cc1cc(NC(=O)NCc2ccc(N3C(N)=NC(N)=NC3(C)C)cc2)ccc1S(=O)(=O)F`, for which the growth is 23.2%.
To `CNC(=O)Oc1cccc(C(F)(F)F)c1` belongs 109%; to `COc1cccc(/C=C/[N+](=O)[O-])c1`, -11.2% (active).
